In all, about 48,000 compounds went through this assay and about 13,000 (27%) showed an effect of 50% or more. This is one part of the list.
Test system: Wolbachia pipientis
Assay: Anti-Wolbachia Cell-Based Screen
Format: functional
Parameters: scale not given: in the data most compounds retested in dose-response had high values
Details: 5 µM

Structure (SMILES) | Percent Effect [%]
Cc1ccc(N2CCC3(CCC(=O)N3Cc3ccncc3)CC2)nn1.O=C(O)C(F)(F)F | 117.9
Cn1nc(CN2CCOCC2)c2c1CN(Cc1ccsc1)C2.O=C(O)C(F)(F)F.O=C(O)C(F)(F)F | 1.369
COC(C)c1cccc(NCc2cccs2)c1 (centres undefined) | 2.749
COCCN1CCc2ncnc(-c3ccccc3)c2CC1.O=C(O)C(F)(F)F | 98.59
CCN(CC)CCn1ccnc1-c1cccc(C#N)c1 | 11.68
Cc1ccc(C(=O)NCCNCC2CNc3ccnn3C2)cc1 (centres undefined) | -8.644
O=C(O)c1cc2c(nc1O)CC(c1cccs1)CC2=O (centres undefined) | 17.51
CCN1CCN(C(=O)CCc2c(C)noc2Cl)CC1 | 3.416
CC(c1cccnc1)N(C)C(=O)NCCOc1ccc(C#N)cc1 (centres undefined) | 102.9
CC(C)(C)c1nnc2n1C(C(=O)N1CCOCC1)CC2 (centres undefined) | 111.9
CC(=O)Nc1c(C)noc1/C=C\c1ccc(S(=O)(=O)N2CCCC2)cc1 | 101.8
COCC(=O)N1CCOC(c2cccc(-c3cncnc3)n2)C1 (centres undefined) | 151.1
Cc1cc(C(F)(F)F)nc(CCNC(C)Cn2nc(C)cc2C)n1 (centres undefined) | 119.2
CC(C)(C)n1cc(C#N)cc1NC(=O)CCS(=O)(=O)C1CCCC1 | -10.01
CCC1CN(C(=O)c2ncccc2O)CCC(=O)N1Cc1ccccc1 (centres undefined) | -8.07
COc1cc(N2C[C@@H]3COC[C@]3(C(=O)NC3CC(F)(F)C3)C2)ncn1.O=C(O)C(F)(F)F | 12.94
COCC(=O)NCc1ccc(-c2ccccc2C(=O)O)cn1 | 123.3614
Cc1cc(C)n(CC2CCCCN2CC(=O)Nc2nnc(C)s2)n1 (centres undefined) | -11.09
CCO[C@@H]1CCN(C(=O)c2ccnnc2)[C@@H]1Cc1cnn(C)c1 | -9.757
O=C(NCCNc1ncccn1)C1CCN(c2ncccn2)CC1 | -3.346
CC(C)[C@H](CO)Nc1nccc(-c2c[nH]nc2-c2ccncc2)n1 | 88.77
CC(CC(=O)N1CCC(c2nnc3n2CCC3)CC1)n1cccc1 (centres undefined) | -3.041
CCn1nccc1CNc1[nH]cnc2nc(C)nc1-2 | 100.2
c1csc(CCN2CCCC2c2noc(C3CC3)n2)c1 (centres undefined) | -13.07
O=C(O)C(F)(F)F.O=C(c1c[nH]cn1)N1CCC(F)(F)C2(CCN(c3cccc(F)c3)C2)C1 (centres undefined) | -14.3
O=C(Nc1cccnc1)C1CCN(c2cc(-n3ccnc3)ncn2)CC1 | 4.084

Structure (SMILES) | Percent Effect [%]
Cc1cc(N2CCC(NC(=O)CCc3ccco3)CC2)nc(C)n1 | 7.107
COCC(=O)N1Cc2cnc(Cc3ccc(OC)cc3)nc2C1 | -9.911
COCc1noc(CNc2nc(C3CCCC3)nc3c2CCNCC3)n1 | -2.329
COCCC1CCCCN1Cc1nc(Cc2cccc(F)c2)no1 (centres undefined) | 4.701
c1cnn(CC2CCCN2Cc2noc(C3CC3)n2)c1 (centres undefined) | 88.48
O=C(CC1CCCC1)NCCn1nc2ccccn2c1=O | 2.754
CN1C(=O)CC[C@@H]2N(C(=O)CCc3cccnc3)CCCC[C@@]21C | 73.04
CSCc1nc(CNC(=O)C2CCCN(CC(N)=O)C2)cs1 (centres undefined) | -6.144
CC(=O)N1N=C(c2ccccc2)OC1C(=O)NCCc1ccc(O)cc1 (centres undefined) | 114.8
CC(CNC(=O)c1cccnc1Oc1cccnc1)N(C)C (centres undefined) | -15.37
CC(C)NC(=O)C1CCC2(CCN(Cc3cnn(C)c3)CC2)C1.O=C(O)C(F)(F)F (centres undefined) | -6.614
COc1cccc(CC2(C(=O)O)CCN(c3nccs3)CC2)c1 | 5.275
COCCOc1ccc(NC(=O)N2CCOC(C(N)=O)C2)cc1F (centres undefined) | 100.1
Cc1ccsc1-c1nccn1CCN1CCCCC1CO (centres undefined) | 8.185
Cc1cccc(S(=O)(=O)N2C[C@@H]3C[C@@H](c4nc(C)no4)O[C@@H]3C2)c1 | 113.1
COc1ccccc1[C@@H]1CN(Cc2ccc3nsnc3c2)C[C@H]1C(=O)O | -7.505
CCc1cc(N(C)Cc2nonc2C)nc(N(C)C)n1 | 93.32
O=S(=O)(c1ccc(Cl)s1)N1CCCC(c2ncc[nH]2)C1 (centres undefined) | 4.292
Cc1csc(C2(NCc3nnc(-c4ccco4)o3)CCCC2)n1 | -3.858
CCN1CCN(C2CCN(Cc3nnc(C4CC4)o3)CC2)C1=O | 80.84
CN(C)CCNC(=O)c1nc2c(o1)CN(C(=O)c1cccnc1)C2.O=C(O)C(F)(F)F.O=C(O)C(F)(F)F | -13.48
O=S(=O)(c1ccc(Cl)s1)N1CCCn2ncnc21 | 95.01
CN(C)CCOCC1CN(C(=O)c2cscn2)Cc2ccnn2C1 (centres undefined) | -0.6425
CN(C)C(=O)NCc1nnc2n1CCN(Cc1cccs1)C2 | -18.34
CC(C)CNC(=O)c1cccc(Oc2ccc3nncn3n2)c1 | 96.36
CC(Cc1cccs1)C(=O)NCc1cccc(N2CCCC2=O)c1 (centres undefined) | 1.255

Structure (SMILES) | Percent Effect [%]
CCOCC(=O)N1CCC(c2nccn2C)CC1 | -1.738
Cc1ccc(-c2c[nH]c([C@@H]3COCCN3Cc3ncc[nH]3)n2)cc1 | 0.7932
CC(Cn1cccn1)NC(=O)NCc1ccoc1 (centres undefined) | 138.9
COC(=O)CC1CCCCN1CC(=O)NCCc1ccc(F)cc1 (centres undefined) | 106.1
Cc1ccc(C(CNCC2CC2)N2CCOCC2)s1 (centres undefined) | -12.57
Cc1nccc(N2CCCC2CCNS(C)(=O)=O)n1 (centres undefined) | 105.7
CN(C)c1ncccc1CNC(=O)N1CCCC1c1ccsc1 (centres undefined) | -3.064
Cc1ccc(S(=O)(=O)NCCCN2CCC(O)CC2)cc1Cl | 11.47
COCCN1CC[C@H](O)[C@@H]1Cc1ccccc1.O=C(O)C(F)(F)F | -7.454
O=C1O[C@@H]2CN(S(=O)(=O)N3CCCC3)C[C@@H]2N1CCc1cccc(Cl)c1 | 9.806
CN(C)C(=O)Cc1ccccc1NCc1cccc(F)c1F | -19.09
CC(C(=O)Nc1ccc2ccccc2c1)N1CCC(n2ccnc2)CC1 (centres undefined) | 14.62
O=C(O)C(F)(F)F.O=C(O)C(F)(F)F.c1cncc(C2COC3(CCN(CC4CCOCC4)CC3)C2)c1 (centres undefined) | 107.8
CCCc1cc(N2CCCC2Cn2cc(C)cn2)n2ncnc2n1 (centres undefined) | -1.643
CN(C)C(C(=O)N1CCC(CCO)CC1)c1ccccc1F (centres undefined) | -9.373
Cc1ccccc1-c1cc(NC(=O)NC2CCC(O)CC2)n(CCO)n1 (centres undefined) | -35.4
CCOC1CC2(CCN(Cc3cnn(C)c3)CC2)c2ccc(C)cc21 (centres undefined) | -1.962
Cc1c(NC(=O)NCC(C)N2CCOCC2)cccc1OC(F)F (centres undefined) | -9.929
CC(=O)NCCNC(=O)c1ccc(C)c(-n2cccc2)c1 | 112.1
O=C(CCn1ncc2ccccc21)N1CCCC(Cc2cccnc2)C1 (centres undefined) | 101.6
CCOCC(O)CN1CCN(C(=O)c2cccc3[nH]ncc23)CC1 (centres undefined) | -8.301
COCCOc1ncccc1C(=O)N(C)c1ccc(OC)nc1 | -5.142
CN(CCc1ccccc1)C(=O)c1cccnc1OCC(F)(F)F | 147.6
Cc1ccc2cc(C3(O)CCN(C(=O)CN4CCCC4)CC3)ccc2n1 | -0.9065
Cc1cccc(C2(NC(=O)CCN3C(=O)CCC3=O)CCCC2)c1 | -3.276
Cc1nc(C)c(C(=O)NCC(c2ccccc2Cl)N2CCOCC2)s1 (centres undefined) | 6.115

Structure (SMILES) | Percent Effect [%]
Cc1ccc(C(C)NC(=O)N2CCN(S(C)(=O)=O)CC2)o1 (centres undefined) | 16.96
O=C(c1cnc(-c2noc3cc(N4CCCC4)ccc23)s1)N1CCCC1 | 0.8579
COCCN(C)C[C@@H]1CN(C(=O)C(C)(C)c2ccccc2)C[C@@H]1CO | 115.8
Cn1cc(C(=O)NC(Cn2cccn2)C(C)(C)C)cn1 (centres undefined) | 91.75
Cc1c[nH]c(CN(C)C(=O)c2cccc(CCC(C)(C)O)c2)n1 | -0.9219
O=C(O)C(F)(F)F.O=C(O)C(F)(F)F.c1c(CN2CCCC2)nc2n1CCN(C1CCOCC1)C2 | 102.1
Cn1ccc(C(=O)NC2CCC23CCN(C(=O)C2CCOCC2)CC3)c1 (centres undefined) | -10.05
COc1ccc(-n2ncc(C(C)NC3Cc4ccccc4C3)c2C)cc1 (centres undefined) | 4.346
COCCNC(=O)c1nc2c(s1)CCCN2c1ccc(C)nn1 | 1.037
CNC(=O)c1cccnc1N1CCN(Cc2ccccc2)C(CCO)C1 (centres undefined) | -3.747
Cc1nc(CN2CCC3(CCN(c4ncc(F)cn4)C3)C2=O)cs1.O=C(O)C(F)(F)F (centres undefined) | -4.043
CCN1CCN(C(=O)c2ccn(C)c(=O)c2)CC1 | 15.1
O=C(NCC1COCCO1)c1csc(Cc2ccccc2)n1 (centres undefined) | -4.558
CCOc1cncc(N(C)CC(=O)NC)n1 | 3.632
CC1(C)CC(NC(=O)c2cnn(-c3ccccc3F)c2N)CC(C)(C)N1 | 151.8
CCN(C)C(=O)c1cccc(S(=O)(=O)NCCc2csc(N)n2)c1 | -2.209
CC(=O)N1CCOCC(Cc2ccc3c(ccn3C)c2)C1 (centres undefined) | 138.8
Cc1n[nH]cc1CNC(C)c1cccc(N2CCCC2=O)c1.Cl (centres undefined) | 3.207
O=C(c1ccoc1)N1CCc2c(COCc3ccncc3)cncc2C1 | -1.129
O=C(Cc1cccs1)NCCNc1nccc(C(F)(F)F)n1 | -1.179
Cc1ncsc1CCN(C)C(=O)c1ccc(CN2CCCCC2)cc1 | -41.8
Cc1nc([C@H]2C[C@H]3CN(C(=O)c4ccoc4C)CC[C@@H]3O2)no1 | -4.157
COc1ccc(C(=O)N2CCN(C(=O)Cn3nccc3C)CC2)cc1 | 4.431
O=C(CNC(=O)C1CC1)NCC1CCCC1 | -13.86
COCC1COCCC12CCN(C(=O)CCc1ccccc1)CC2 (centres undefined) | -6.521
CN1CCN(Cc2cn3c(n2)CN(C(=O)N2CCOCC2)CC3)CC1.O=C(O)C(F)(F)F.O=C(O)C(F)(F)F | -14.48
